Assay results published in publication PMC7155171, “Probing the Open Global Health Chemical Diversity Library for Multistage-Active Starting Points for Next-Generation Antimalarials” (ACS Infectious Diseases, 2020).

Test system: P. berghei liver stage (PbLuc)
Parameters: species or system HepG2-A16-CD81; P. berghei luciferase sporozoite infection of hepatocytes, liver stage luminescence
Details: inhibitor

In order of falling “PbLuc primary screen (2uM): inhibition % (n=1)” value:
1. COc1cc2c(cc1-c1nc3c[nH]n(C(C)C4CC4)c-3n1)OCO2 (stereo not drawn) [DDD01244142]  67.28%
2. CCc1c(C)[nH]c2cc(C3CCN(Cc4cccc(F)c4)C3)nn2c1=O (stereo not drawn) [DDD01060569]  65.74%
3. CCc1ccc(NC(=O)Nc2c(O)c3ccccc3oc2=O)cc1 [DDD01037337]  49.69%
4. Cc1[nH]n(-c2ccc(F)cc2)c2nnc(N)c1-2 [DDD01065623]  39.0185%
5. Cc1[nH]n(-c2ccccc2)c2nc(C(C)(C)CN3CCN(C)CC3)nc1-2 [DDD01252143]  38.49%
6. Cc1cccc(C2N3CCC4(CC3)c3[nH]c5ccccc5c3CCN24)n1 (stereo not drawn) [DDD01058402]  38.22%
7. CC(=O)N1CCCN(C(=O)CCOc2ccc(C(C)C)cc2)CC1 [DDD01298039]  36.9515%
8. Cc1[nH]n(C2CCCC2)c2nc(C(C)(C)CN3CCN(C)CC3)nc1-2 [DDD01248613]  34.18%
9. Cc1[nH]n(C2CCS(=O)(=O)C2)c(=O)c1Cc1cccc(Cl)c1 (stereo not drawn) [DDD01026994]  34.05%
10. Cc1ccc(CN2CCc3c([nH]c4cc(C5CC5)nn4c3=O)C2)s1 [DDD01058491]  31.81%
11. CCc1c(C)[nH]c2cc(C3CCN(Cc4ccccc4F)C3)nn2c1=O (stereo not drawn) [DDD01270117]  29.7326%
12. COCC(=O)Nc1[nH]nc2c1c(C)nn2Cc1cccc(OC)c1 [DDD01063147]  27.76%
13. Cc1ccccc1CN(C)C(=O)CCC1=NC(=C2N=CN=N2)NO1 [DDD01062116]  27.4706%
14. Cc1ncc(CN2CCc3[nH]c4cc(C(C)(C)C)nn4c(=O)c3C2)n1C [DDD01058400]  26.69%
15. COc1cccc(F)c1-c1nc2c(C3CC3)[nH]n(C)c-2n1 [DDD01246655]  21.14%
16. CCc1c(C)[nH]c2cc(C3CCN(CCc4ccccc4)C3)nn2c1=O (stereo not drawn) [DDD01060567]  20.31%
17. Cc1cc(=O)n(-c2ccc3nnc(C)n3n2)[nH]1 [DDD01038570]  18.99%
18. CCC(=O)Nc1[nH]nc2c1c(C)nn2Cc1cccc(OC)c1 [DDD01063148]  15.82%
19. COCCC(=O)N1CCC(c2cc(=O)n(C)[nH]2)C1 (stereo not drawn) [DDD01060470]  15.3%
20. Cc1[nH]n(C2CCS(=O)(=O)C2)c(=O)c1Cc1ccc(Br)cc1 (stereo not drawn) [DDD01026979]  14.54%
21. Cn1nc(C2CCC2)c(-c2ccc3c(c2)OCO3)c1N [DDD01074643]  14.0603%
22. Cc1ncsc1C(=O)N1CCCCC1c1cc2[nH]c(C)c(C)c(=O)n2n1 (stereo not drawn) [DDD01059037]  11.32%
23. Cc1[nH]n(Cc2ccc(F)cc2)c2nnc(N)c1-2 [DDD01012470]  11.14%
24. Cc1nc(N2CCCC2)ncc1-c1cc(=O)n2ncnc2[nH]1 [DDD01038581]  10.62%
25. COc1ccc(-c2c(C(C)C)nn3c(N)c(C#N)nnc23)cc1 [DDD01035184]  9.631%
26. COc1cc2c(cc1-c1nc3c[nH]n(C(C)C(C)C)c-3n1)OCO2 (stereo not drawn) [DDD01255421]  7.665%
27. CN(Cc1ccc(F)c(F)c1)C(=O)CCC1=NC(=C2N=CN=N2)NO1 [DDD01062114]  6.397%
28. Cn1ccc(C(=O)N2CCCC(c3cc(=O)n(C)[nH]3)C2)n1 (stereo not drawn) [DDD01060541]  2.044%
29. CCn1[nH]cc2nc(-c3ccc(OC)c(COC)c3)nc1-2 [DDD01253750]  0.5819%
30. Cc1[nH]n(C2CCS(=O)(=O)C2)c(=O)c1Cc1ccccc1Cl (stereo not drawn) [DDD01026964]  -0.8948%
31. O=C(CNC(=O)N1CCc2c([nH]c3ccc(Cl)cc23)C1)N1CCOCC1 [DDD01035668]  -2.915%
32. Cc1cc(=O)n2nc(C3CCN(C(=O)c4ccccn4)CC3)cc2[nH]1 [DDD01057174]  -10.49%
33. COCCC(=O)N1Cc2[nH]c3c(C)c(-c4cccs4)nn3c(=O)c2C1 [DDD01056578]  -12.93%
34. CCc1cc(=O)n2nc(C3CCCN3C(=O)c3ccccn3)cc2[nH]1 (stereo not drawn) [DDD01057178]  -15.38%
35. Cc1[nH]n(C2CCS(=O)(=O)C2)c(=O)c1Cc1ccccc1 (stereo not drawn) [DDD01026976]  -17.38%
36. CCc1c(C)nn2c(=O)cc(C3CCN(C(=O)c4cnn(C)c4)C3)[nH]c12 (stereo not drawn) [DDD01056908]  -18.64%
37. Cc1[nH]n(C2CCS(=O)(=O)C2)c(=O)c1CCc1ccccc1 (stereo not drawn) [DDD01026977]  -33.83%
38. CCc1nc(CN(C)C2CCN(CCn3cc(C#N)cn3)C2)no1 (stereo not drawn) [DDD01304196]  -38.96%
39. COc1cc(OC)c(-c2nc3c(C4CC4)[nH]n(C)c-3n2)cc1OC [DDD01244474]  -47.16%
